High-throughput results: PubChem BioAssay, National Center for Advancing Translational Sciences (NCATS)
Rows were chosen to be rich in hits. Some 19% of all compounds tested hit in one or more screens of this group.
HT1080 IDH1KD tx – toxicity to HT-1080 IDH1 knockdown cells (counter line) | HT-1080 IDH1 knockdown viability, ATP luminescence, 48 h | Potency, µM (titrated, usually from 46.1 µM), for inactives: top-dose activity, negative = toxicity, usual class: cytotoxic | 2% of 360,000 active | AID 686971;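 also: potency is read from the fitted curve at half-maximal effect; 0% = DMSO wells and -100% = cell-free medium wells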
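IDH1KD HT-1080 cells, 750/well, RPMI + 5% FBS; compound pinned after 2 h settling; 48 h, 37 °C; CellTiter-Glo luminescence; % activity normalised to DMSO and no-cell wells; curves fitted, classed by r2 and efficacy.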
IL-1B inflam inh – inflammasome signaling inhibition, IL-1 beta readout | 4.7% of 360,000 active | THP-1 LPS/ATP IL-1B secretion, AlphaLISA, 16 h; stronger effect = lower value | AID 743279 | activity change, % at 57.5 µM; in the data active = activity change below about -50%; inconclusive = mostly about -30% to -49%
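THP-1 cells pretreated 1 hr with compounds (up to 57.5 uM final), then stimulated with LPS (250 ng/mL final) plus ATP (1.25 mM final); secreted IL-1B measured by AlphaLISA after 16 hr, decreased signal indicating inhibition.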
DT40 TDP1 no CPT – qHTS for Inhibitors of human tyrosyl-DNA phosphodiesterase 1 (TDP1): qHTS in cells in absence of CPT; DT40 Tdp1-/- hTDP1 cells, no CPT, ATP luminescence, 48 h; Potency, µM (titrated, usually from 46.2 µM), without a hit: top-dose activity change, negative = growth inhibition, actives largely listed as inhibitors; 15% of 420,000 active; AID 686978, 2013; also: potency is read from the fitted curve at half-maximal effect; nearly all actives have a fitted effect of over 55% in size
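Chicken DT40 Tdp1-/- cells complemented with human TDP1, screened without camptothecin (DMSO vehicle only), 400 cells/well. Compounds pin-transferred, cells incubated at 37 °C for at least 48 hr. Growth read as ATP-dependent luminescence (CellTiter-Glo, 30 min at RT).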
DT40 TDP1 CPT – growth inhibition of DT40 Tdp1-/-;hTDP1 cells with camptothecin (screen for TDP1 inhibitors). chicken DT40 Tdp1-/-;hTDP1 cells + 20 nM CPT, ATP luminescence, 48 h. Potency, µM (top dose mostly 46.2 µM), inactives show top-dose activity change, negative = growth inhibition, hits mostly inhibitors. 12% of 420,000 active. AID 686979; also: potency is read from the fitted curve at half-maximal effect; nearly all actives have a fitted effect of over 55% in size
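Chicken DT40 Tdp1-/- cells complemented with human TDP1, 400 cells/well, exposed to compounds plus 20 nM camptothecin for at least 48 h at 37 C; viability read as ATP content by CellTiter-Glo luminescence.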
HT1080-NT tox – kills 2HG-producing HT-1080-NT fibrosarcoma cells; HT-1080-NT fibrosarcoma viability, CellTiter-Glo ATP luminescence, 48 h; Potency, µM (series often up to 46.1 µM), for inactives: top-dose activity, negative = less viability, actives largely listed as cytotoxic; 1.6% of 360,000 active;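 also: NT is the 2HG producing partner of a matched IDH1 knockdown line; potency is read from the fitted curve at half-maximal effect; 0% = DMSO-treated cells and -100% = media-only wells without cells; nearly all actives have a fitted effect of over 55% in size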
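750 cells/well, RPMI + 5% FBS; 2 h settle, compound pin-transfer, 48 h at 37 degrees C. CellTiter-Glo 10 min RT, luminescence. Normalized to DMSO and media-only wells.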
Active calls of the source: *; ? = inconclusive; nt = not tested or not shown; ! = not confirmed by another sample; [ ] = another dose, or the depositor's remark. Unless noted, calls follow the shape of the dose curve; as a rule, active = well fitted curve in the direction sought with a large enough effect; inconclusive = small, poorly fitted or top-dose-only effect, or another doubt; inactive = no such curve, though single readings can be large; an effect the other way counts as inactive or inconclusive. Unless noted, % is scaled to controls: 0 for no effect and ±100 for the full control effect.

SMILES	HT1080 IDH1KD tx	IL-1B inflam inh	DT40 TDP1 no CPT	DT40 TDP1 CPT	HT1080-NT tox
C=C(C)CN1CC[C@@]23c4c5ccc(O)c4O[C@H]2c2[nH]c4ccccc4c2C[C@]3(O)[C@@H]1C5	nt	nt	27µM*	-105%	nt
COc1ccc(NC(=O)c2cccn(Cc3ccc(Cl)cc3)c2=O)c(OC)c1	nt	nt	-27%	?	nt
Cc1ccc(-c2nnc(Nc3ccc(Br)cc3)c3ccccc23)cc1S(=O)(=O)NCc1nc2ccccc2[nH]1	nt	nt	23µM*	?	nt
N[C@]1(C(=O)O)CC[C@@H](C(=O)O)C1 (racemic)	nt	nt	-21%	8%	nt
CC[C@]1(C(=O)OC)[C@H]2C(=O)N(Cc3ccccc3)C(=O)[C@H]2[C@H]2CN=C(SCc3ccc(C)cc3)N21	2%	19	18µM*	?	0%
Cc1ccccc1C(=O)Nc1ccc2nc(SCC(=O)N(C)c3ccccc3)sc2c1	nt	nt	15µM*	?	nt
NCCCCN=C(N)N	nt	nt	6.7µM*!	8.4µM*!	nt
CCN1C[C@@]2(COC)C3[C@@H](OC)[C@H]4[C@@H]1[C@@]3(C1C[C@H]3[C@H](O)C1[C@]4(O)C[C@H]3OC)[C@@H](OC)C[C@H]2O (some centres undefined)	11%	-10	-1%	-1%	16%
FC(F)(F)Oc1ccc(C2NCc3ccccc3-n3cccc32)cc1 (centres undefined)	-2%	7	?	-26%	0%
Oc1cc[c]([Hg][Cl])cc1	nt	nt	0.27µM*	0.3µM*	nt
CCOC(=O)C1(c2ccccc2)CCN(CC(=O)Nc2cccc3ccccc23)CC1	-2%	-16	?	?	2%
Cc1nn(CC(C)C)c(Cl)c1C(=O)NC1CCC(C)CC1 (centres undefined)	11%	33	-9%	7%	16%
CN=C(SCc1cc2c(cc1Cl)OCO2)c1c(O)n(C)c(=O)n(C)c1=O	-4%	0	?	?	-10%
COC(=O)[C@@H]1C[C@H]1[C@@H](NP(=O)(c1ccccc1)c1ccccc1)c1ccccc1	0%	70	?	21µM*	-8%
CCn1c(N)c(C(=O)NC)sc1=S	18%	-20	16µM*	18µM*	15%
CCCCCCn1c(O)c(C=NC2CCN(Cc3ccccc3)CC2)c(=O)[nH]c1=O	-4%	-28	10µM*	21µM*	-5%
C[C@H](O)[C@H]1CC[C@H]2[C@@H]3CCC4=CC(=O)CC[C@]4(C)[C@H]3CC[C@]12C	-3%	-1	-20%	-26%	-5%
O=C(CSc1ccc(-c2ccco2)nn1)Nc1ccccc1	-10%	15	?	-3%	6%
CCOP(=O)(OCC)C1(O)C(=O)Nc2ccccc21 (centres undefined)	10%	0	-12%	-4%	8%
Fc1cccc(C2NCc3ccccc3-n3cccc32)c1 (centres undefined)	-24%	-12	-23%	?	-10%
CCOc1ccc(CCNC(=O)c2ccc(-n3c(C)cc4c3CCCC4)cc2)cc1OCC	nt	nt	12µM*	12µM*	nt
CC1CCC(NCCc2ccc3c(c2)OCO3)CC1 (centres undefined)	-9%	-5	?	?	4%
CCOC(=O)c1oc2ccc(S(=O)(=O)n3nc(-c4ccc(Br)cc4)cc3N)cc2c1C	nt	nt	12µM*	21µM*	nt
CCN(CC)/[N+]([O-])=N/O	nt	nt	-13%	-9%	nt
COC(=O)C1=C(c2ccc(-c3ccccc3)c(F)c2)C[C@@H]2CC[C@H]1N2C(=O)NCCO	-1%	-6	21µM*	?	9%
SMILES	HT1080 IDH1KD tx	IL-1B inflam inh	DT40 TDP1 no CPT	DT40 TDP1 CPT	HT1080-NT tox
O=C1CCCCC1CN1CCCCC1 (centres undefined)	nt	nt	-30%	?	nt
O=C(COc1ccccc1[N+](=O)[O-])N1CCN(CCc2ccncc2)CC1	nt	nt	?	-16%	nt
O=C1NC2C(=CC(O)C(O)C2O)c2cc3c(c(O)c21)OCO3 (centres undefined)	0.15µM*	-117*	0.092µM*	0.058µM*	0.73µM*
O=c1c(C=NCc2cccs2)c(O)n(C2CCCCC2)c(=O)n1C1CCCCC1	-25%	-6	?	-26%	-13%
O=c1[nH]c(=O)n(CCC2=CCCCC2)c(O)c1C=NC1CCN(Cc2ccccc2)CC1	-11%	?	16µM*	15µM*	-21%
O=C(Cc1ccc(Cl)c(Cl)c1)N1CCCC[C@H]1CN1CCCC1	nt	nt	27µM*	27µM*	nt
CCN(CC)C(=O)c1ccc(NC(=S)NC(=O)CCc2ccccc2)cc1	-22%	?	?	?	-5%
N#CC1(N2CCCCC2)CCCCC1	nt	nt	0%	-4%	nt
O=C(c1ccccc1)C(Cc1ccccc1)N1CCOCC1 (centres undefined)	16%	4	-16%	0%	8%
CN(C)C(=O)CSc1nnc([C@@H](N)Cc2ccccc2)o1	-1%	35	-1%	-15%	8%
COc1cc(C[C@H](C)N)c(OC)cc1C	nt	nt	-19%[92.5 µM]	-15%[92.5 µM]	nt
CC(C)(C)c1ccc(S(=O)(=O)N2CC3CC(C2)c2cccc(=O)n2C3)cc1 (centres undefined)	-13%[9.24 µM]	12	-16%	-28%	-18%
CCNC(=O)O/N=C(\C)c1sc(-c2ccccc2)nc1C	-6%	-23	?	?	-6%
CCCOc1ccc(C2SCC(=O)Nc3c2c(C)nn3-c2cccc(C)c2)cc1OC (centres undefined)	nt	nt	21µM*	16µM*	nt
NC(=NCCCC(N)C(=O)O)N[N+](=O)[O-] (centres undefined)	nt	nt	-4%	-19%	nt
ClCCN(CCCl)c1ccc(-n2cnc3c(Cl)ncnc32)cc1	23µM*	-96*	6.5µM*	6.5µM*	?
COc1ccc(-n2nnnc2C(c2cccs2)N2CCC(n3c(=O)[nH]c4ccccc43)CC2)cc1 (centres undefined)	?	-25	13µM*	12µM*	?
